According to ChEMBL document CHEMBL1201862, “PubChem BioAssay data set” (2004):
The whole screen tested about 400,000 compounds, of which about 2,100 (0.53%) were called active. Not shown: some 14% with an inconclusive outcome. The rule behind the calls is not given here. The entries come from a sample that favours actives as a whole.

Molecular target: Ataxin-2 (Homo sapiens) (UniProt Q99700)
Assay: qHTS for Inhibitors of ATXN expression.
Format: functional

Chain of Ataxin-2 (Homo sapiens) (Q99700 whole entry): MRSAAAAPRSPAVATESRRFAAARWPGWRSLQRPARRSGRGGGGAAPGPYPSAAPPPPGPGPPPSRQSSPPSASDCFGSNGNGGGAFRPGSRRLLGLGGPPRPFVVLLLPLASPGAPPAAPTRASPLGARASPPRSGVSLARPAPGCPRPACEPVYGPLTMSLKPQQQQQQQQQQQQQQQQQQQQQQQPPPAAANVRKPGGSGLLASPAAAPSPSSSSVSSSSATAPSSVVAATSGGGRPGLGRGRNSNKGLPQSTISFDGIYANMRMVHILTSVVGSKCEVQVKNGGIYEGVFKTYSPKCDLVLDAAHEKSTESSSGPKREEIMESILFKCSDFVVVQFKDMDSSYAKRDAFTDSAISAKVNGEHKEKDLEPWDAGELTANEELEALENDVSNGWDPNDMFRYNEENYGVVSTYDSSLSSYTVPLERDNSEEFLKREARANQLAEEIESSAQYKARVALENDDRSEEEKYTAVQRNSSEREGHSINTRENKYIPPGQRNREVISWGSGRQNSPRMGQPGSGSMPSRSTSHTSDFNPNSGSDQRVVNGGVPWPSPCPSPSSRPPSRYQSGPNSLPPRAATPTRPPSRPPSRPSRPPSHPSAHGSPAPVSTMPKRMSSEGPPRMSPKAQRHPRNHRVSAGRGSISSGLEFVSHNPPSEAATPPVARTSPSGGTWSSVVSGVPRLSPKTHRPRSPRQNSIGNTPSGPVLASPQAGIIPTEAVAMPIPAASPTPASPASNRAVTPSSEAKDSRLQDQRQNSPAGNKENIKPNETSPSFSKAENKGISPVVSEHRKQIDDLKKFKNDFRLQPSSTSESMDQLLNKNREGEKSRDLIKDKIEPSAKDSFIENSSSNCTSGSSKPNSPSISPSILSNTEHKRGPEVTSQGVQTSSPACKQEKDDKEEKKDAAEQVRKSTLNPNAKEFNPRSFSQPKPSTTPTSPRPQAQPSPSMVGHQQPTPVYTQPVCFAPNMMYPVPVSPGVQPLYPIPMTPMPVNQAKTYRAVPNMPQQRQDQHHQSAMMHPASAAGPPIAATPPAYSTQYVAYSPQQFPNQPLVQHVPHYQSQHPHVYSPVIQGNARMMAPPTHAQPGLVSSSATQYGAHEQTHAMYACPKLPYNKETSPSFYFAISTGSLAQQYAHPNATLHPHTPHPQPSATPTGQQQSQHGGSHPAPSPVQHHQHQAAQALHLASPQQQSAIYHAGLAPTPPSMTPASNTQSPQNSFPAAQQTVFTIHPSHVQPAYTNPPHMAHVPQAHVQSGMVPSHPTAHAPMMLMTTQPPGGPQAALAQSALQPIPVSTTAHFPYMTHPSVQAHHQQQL

SMILES	Potency
Cn1nc(C(=O)Nc2ccc(Br)cc2)cc1C(=O)Nc1ccc(Br)cc1	inactive
C[C@H]1CCC[C@]2(C)C[C@H]3OC(=O)C(CN4CCCCCC4)[C@H]3C=C12 (stereo partly specified)	39.8 µM (active)
Cc1cccc(N2CCN(C(=O)Cc3ccccc3[N+](=O)[O-])CC2)c1C	inactive
CCN(CC)c1ccc2cc(C(N)=O)c(=N)oc2c1	inactive
Cc1cc2nc3c(=O)n(C4CCCCC4)c(=O)[nH]c3nc2cc1N	inactive
Cc1cccc(OC(=O)c2ccc3c(=O)n4c(nc3c2)CCC4)c1	inactive
Cc1cc(Br)ccc1NC(=O)CNC(=O)c1cnn(C)c1	inactive
COc1ccc(Cn2c(C)nc3ccc([N+](=O)[O-])cc3c2=O)cc1	inactive
CCC[C@H](CN[C@@H](CNC)[C@H](C)CC)NCCc1cc(C(F)(F)F)cc(C(F)(F)F)c1	25.1 µM (active)
Cc1ccnc2nc(C(=O)Nc3nnc(-c4ccccc4)o3)nn12	inactive
O=c1nc2c(O)cccn2c2c1c(O)nc1ccccc12	inactive
Cc1csc(N/N=C/c2ccccn2)n1	28.2 µM (active)
O=C(O)c1ccc2nc(-c3cc4cc(Cl)ccc4oc3=O)[nH]c2c1	inactive
COc1ccc(N2CCN(CC(=O)NC(=O)NC(C)(C)C)CC2)cc1	inactive
COc1cccc(CNc2nc[nH]n2)c1OCc1ccccc1F	inactive
CCN(c1ccccc1)S(=O)(=O)c1ccc(NC(=O)c2nc(S(C)(=O)=O)ncc2Cl)cc1	17.8 µM (active)
COc1ccc(-c2c(C)c3ccc(O)c(CN4CCN(CCO)CC4)c3oc2=O)cc1OC	inactive
C=CCn1c(SCC(=O)NC2CCCCC2)nc2ccccc2c1=O	inactive
CCn1c2ccccc2c2cc(CNCc3ccc(OC)cc3OC)ccc21	42.3 µM (active)
Cc1ccc(S(=O)(=O)N2CCCc3cc(NS(=O)(=O)c4ccc(F)cc4)ccc32)cc1	39.8 µM (active)
Cc1ccc2nc3c(cc(C(=O)NCCCn4ccnc4)n3C)c(=O)n2c1	inactive

SMILES	Potency
CC(C)(C)NC(=O)C(c1ccc(-c2ccccc2)cc1)N(C[C@H]1CC[C@@H]([C@@H]2CC[C@H](CO)O2)O1)C(=O)c1ccc(-c2ccccc2)cc1 (stereo partly specified)	35.5 µM (active)
COc1ccc(N2C(=O)/C(=C\NNS(=O)(=O)c3ccc(C)cc3)c3ccccc3C2=O)cc1OC	inactive
CC1CN(Cc2cnc(Cl)s2)CC(C)O1 (stereo unspecified)	inactive
CC(=O)c1cnc(SCc2ccc(Cl)cc2)nc1C	inactive
O=[N+]([O-])c1ccc(NN=Cc2ccccc2O)nc1	20 µM (active)
CC(=O)c1cc2c(s1)-c1cc(F)ccc1OC2	inactive
CC1=CC(C)(C)N2C(=O)/C(=N/c3ccc(O)cc3)c3cccc1c32	31.6 µM (active)
Cc1nn(CC(=O)NCCCN2CCCCC2)c(=O)c2cccn12	inactive
COc1ccc(/C=N/Nc2ncnc3sc(C)c(C)c23)cc1	inactive
CC(C)c1cc(=O)oc2c3c4c(cc12)CCCN4CCC3	inactive
CCCCC[C@H](C)N1C[C@H](COCc2ccccc2)Oc2cc(N3CCC[C@H]3CO)ccc2S1(=O)=O	28.2 µM (active)
Cc1cc(/N=C/C=C2\N(C)c3ccccc3C2(C)C)n(CCC#N)n1	31.6 µM (active)
CCN(c1ccc(N/C=C2/C(=O)N(Cc3ccc(OC)cc3)C(=O)c3ccccc32)cc1)C(C)C	inactive
COc1cccc(C2CN(c3ccc(F)cc3F)N=C2c2cccs2)c1OC (stereo unspecified)	inactive
Nc1c(C(=O)NCc2ccc(Cl)cc2)sc2nc(-c3ccc(F)cc3)ccc12	inactive
O=C(COC(=O)c1ccc(Cl)nc1)Nc1ncc(Cl)cc1Cl	inactive
CC1=CC(=O)C(Sc2ccc(C)cc2)=CC1=O	inactive
CCC/C=C/c1ccc(CN2C(C(C)C)C(=O)N(Cc3cn(CCC4OCCO4)nn3)CCS2(=O)=O)cc1 (stereo unspecified)	35.5 µM (active)
Cc1ccc(NCC(=O)Nc2ccc(Br)cc2)cc1C	inactive
CC(=O)N/N=C/c1cc(C(C)C)cc(/C=N/NC(C)=O)c1O	inactive
C/N=c1\scc(-c2ccc(OC)cc2)n1/N=C(\C)c1cccnc1	inactive

SMILES	Potency
O/C(=C\c1nc2ccccc2nc1O)c1cccs1	inactive
COCCCn1c(=N)c(C(=O)NCC2CCCO2)cc2c(=O)n3ccccc3nc21 (stereo unspecified)	inactive
CC(=O)N1CCCc2cc(S(=O)(=O)N3CCCC(C(=O)N4CCN(c5cccc(Cl)c5)CC4)C3)ccc21 (stereo unspecified)	39.8 µM (active)
CC12CCC(C1)C(C)(C)C2NS(=O)(=O)c1ccc(F)cc1 (stereo unspecified)	inactive
COc1cccc(-c2nc(SCC(=O)Nc3nc(-c4ccccc4)c(C)s3)nc(O)c2C#N)c1	inactive
C=C1CC(COc2cc(=O)oc3ccccc23)(c2ccccc2)OC1=O (stereo unspecified)	39.8 µM (active)
COc1cc(Cn2c(N)c(C#N)c3nc4ccccc4nc32)cc(OC)c1	inactive
Cc1ccc(Cl)c(NC(=O)COC(=O)c2ccccc2C(=O)c2ccc(Cl)c([N+](=O)[O-])c2)c1Cl	20 µM (active)
C=CCC[C@@H](Cc1ccc(F)cc1)C(=O)OC[C@H](C)NC(=O)[C@H](CC=C)CC(=O)N(CCO)Cc1ccccc1	28.2 µM (active)
CCCCCCc1cc2cc(-c3nnc(-c4ccc(C)cc4)o3)c(=O)oc2cc1O	inactive
CC(C)CCNC(=O)c1cc2c(=O)n3ccccc3nc2s1	inactive
COC(=O)c1nc2n(n1)C(c1cc(OC)ccc1OC)C=C(c1ccc(Br)cc1)N2 (stereo unspecified)	inactive
COc1ccc(C2C=C(c3ccccc3)Nc3nc(NS(=O)(=O)c4ccccc4)nn32)cc1 (stereo unspecified)	inactive
Cc1c(Cl)cccc1NC(=O)CN1CCN(CCNC=C2C(=O)CC(c3ccccc3)CC2=O)CC1 (stereo unspecified)	inactive
Cc1cc(S(=O)(=O)c2ccc([N+](=O)[O-])cn2)ccc1Br	29.9 µM (active)
Cc1ccc(C2=NN(C(=O)CCl)C(c3cccs3)C2)o1 (stereo unspecified)	9.47 µM (active)
COc1cc(C(=O)NNC(=O)c2ccccc2OCc2c(C)noc2C)cc(OC)c1OC	inactive
CC1(C)CC2CC(C)(CN2C(S)=Nc2ccccc2)C1 (stereo unspecified)	inactive
CN(C)c1ccc(/C=C/c2cccc[n+]2[O-])cc1	inactive
